Activity calls are given as the source filed them. The calls were made as follows: active = hit-call score of the fitted dose curve at least 0.9, where 1 is the maximum; inactive = score below 0.9.
Read-out: flavin-containing dimethylaniline monooxygenases 3 (FMO3), FMO3 (gene 2328)
Experiment: LTEA_HepaRG_FMO3: Life Technologies and Expression Analysis (LTEA) Assay for flavin-containing dimethylaniline monooxygenases 3 (FMO3) using HepaRG (AID 2283453);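 as to AC50: FMO3 transcript by TaqMan qRT-PCR normalized to ACTB GAPDH and POLR2A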
Conditions: mRNA level, 48 h; actives raise or lower the signal
Protocol: LTEA_HepaRG is a cell based, multiplexed-readout assay that uses HepaRG, a human liver cell line, with measurements taken at 48 hours after chemical dosing on a 96-well plate.LTEA_HepaRG_FMO3 is one of 102 assay component(s) measured in the LTEA HepaRG cell culture assay. It is a marker of NR mediated metabolism.Data from the assay component LTEA_HepaRG_FMO3 was analyzed into 1 endpoint. This assay endpoint, LTEA_HepaRG_FMO3, was analyzed with bidirectional fitting relative to DMSO as the negative control and baseline of activity. Using a type of inducible reporter, measures of mRNA induction for gain or loss-of-signal activity can be used to understand regulation of transcription factor activity. To generalize the intended target to other relatable targets, this assay endpoint is annotated to the oxidoreductase intended target family, where the subfamily is […].
A total of 1060 chemcials from the ToxCast library were tested in eight-point concentration-response experiments. Cell culture and cytotoxicity assays were conducted at Thermo Fisher Scientific's Custom Services facility (Madison, WI). A single lot of human HepaRG cells (Thermo Fisher Scientific, Frederick, MD) was used for the cell culture experiments. 96-well format collagen type I coated plates of human HepaRG cells were prepared using established methods. Briefly, cryopreserved HepaRG cells were thawed, plated at a density of approximately 100,000 cells/well in HepaRG Thaw, Plate, and General Purpose media (HPRG770, Thermo Fisher Scientific), and incubated for 48 hours. 0.5% DMSO was selected as vehicle control to balance the requisite need of DMSO in HepaRG cultures to maintain differentiation (for example, baseline metabolism, proportions of hepatocytes vs. cholangiocytes), while enabling further hepatic receptor pathway activation (for example, PXR and CAR) in response to chemical exposure. 48 hours after plating, the culture medium was replaced with HepaRG Serum-Free Incudtion Media. Cells were exposed to each test chemical in duplicate and maintained in CO2 incubators for another 48 hours. Chemical plates were thawed to room temperature and 200x concentrations of treatment groups were prepared. 8-point conentration-reponse curves were made with the highest exposure at 100 uM, followed by half-log dilutions, all in 0.5% DMSO. Each test plate contained variouse controls, induction positive controls (1mM phenobarbital), cytotoxicity positive controls ([…] aflatoxin B1), vehicle controls (0.5% DMSO), and total lysis controls (0.5% DMSO). Cell morphology images were taken using an Essen IncuCyte FLR automated microscope, with six 96-well plates imaged in about 24 minutes. Images were captured and exported and JPEG files. Spent culture media was transfered to black-well plates for the LDH assay, and remaining media was sorted at -80 C for later use. Cells were treated with RLT buffer and frozen until shipped for gene expression analysis. Total RNA was isolated from the cell suspension in 75 uL of Buffer RLT (Qiagen, Germantown, MD 20874) by Quintiles/Expression Analysis (Durham, NC) using a custom isolation procedure. Total RNA from each plate well was transferred to a preamplification plate. Fluidigm's 96.96 Dynamic ArrayTM (Fluidigm, Amsterdam, the Netherlands) technology was used for gene expression analyses by quantitative reverse transcription polymerase chain reaction (qRT-PCR, performed by Quintiles/Expression Analysis, Durham, NC)89. Standard TaqManTM Assays (Applied Biosystems/ThermoFisher Scientific, Foster City, CA) were used to assess the expression of 93 genes selected based on their selectivity and sensitivity to important hepatic receptors known to be modulated by environmental chemicals; importance in human hepatocyte functionality; and hepatotoxicity. […]

Compound	outcome	AC50
Cc1cc(C2CC2)nc(Nc2ccccc2)n1	inactive	
CN(C)C(=O)Nc1cccc(C(F)(F)F)c1	inactive	
CSc1nc(NC(C)C)nc(NC(C)C)n1		35.9 µM (active)
COP(=O)(NC(C)=O)SC (stereo not given)	inactive	
CCOP(=S)(OCC)OC(Cl)C(Cl)(Cl)Cl (stereo not given)	inactive	
COc1cccc(C(=O)NN(C(=O)c2cc(C)cc(C)c2)C(C)(C)C)c1C	inactive	
CC(C)=CC1C(C(=O)OCN2C(=O)C3=C(CCCC3)C2=O)C1(C)C (stereo not given)	inactive	
FC(F)C(F)(F)OCC(Cn1cncn1)c1ccc(Cl)cc1Cl (stereo not given)		35.6 µM (active)
C#CC(C)(C)NC(=O)c1cc(Cl)cc(Cl)c1	inactive	
CCc1cccc(C)c1N(C(=O)CCl)C(C)COC (stereo not given)	inactive	
COc1cc(OC)nc(Sc2cccc(Cl)c2C(=O)O)n1	inactive	
CN(C)NC(=O)CCC(=O)O	inactive	
CN1COCN(Cc2cnc(Cl)s2)C1=N[N+](=O)[O-]	inactive	
CC(C)[C@H](C(=O)O[C@H](C#N)c1cccc(Oc2ccccc2)c1)c1ccc(Cl)cc1	inactive	
CSC1=N[C@@](C)(c2ccccc2)C(=O)N1Nc1ccccc1		30.6 µM (active)
CC1=NNC(=O)N(/N=C/c2cccnc2)C1	inactive	
COP(=O)(OC)C(O)C(Cl)(Cl)Cl (stereo not given)	inactive	
CCOP(=S)(Oc1cnc(C(C)(C)C)nc1)OC(C)C (stereo not given)		4.99 µM (active)
CCCCOC(=O)c1ccccc1C(=O)O	inactive	
CCCCOC(=O)[C@@H](C)Oc1ccc(Oc2ccc(C#N)cc2F)cc1	inactive	

Compound	outcome	AC50
S=C1NCCN1	inactive	
CC(Oc1cccc(Cl)c1)C(=O)O (stereo not given)	inactive	
N#CSCSC#N		83.2 µM (active)
CSc1nnc(C(C)(C)C)c(=O)n1N	inactive	
CCc1cccc(CC)c1N(COC)C(=O)CCl	inactive	
CCCCSP(=O)(SCCCC)SCCCC	inactive	
CCOP(=S)(OCC)SCCSCC	inactive	
CCCSP(=O)(OCC)SCCC	inactive	
CCCCN(CC)c1c([N+](=O)[O-])cc(C(F)(F)F)cc1[N+](=O)[O-]	inactive	
CN(C)[C@@H]1C(=O)C(C(N)=O)=C(O)[C@@]2(O)C(=O)C3=C(O)c4c(O)cccc4[C@@](C)(O)[C@H]3[C@H](O)[C@@H]12	inactive	
C#CCC1=C(C)C(OC(=O)C2C(C=C(C)C)C2(C)C)CC1=O (stereo not given)	inactive	
CCCOCC(=Nc1ccc(Cl)cc1C(F)(F)F)n1ccnc1		73 µM (active)
CC(C1CC1)C(O)(Cn1cncn1)c1ccc(Cl)cc1 (stereo not given)		77.7 µM (active)
CCOP(=O)(OCC)Oc1cc(C)nc(C(C)C)n1	inactive	
Cc1ccn2nc(S(=O)(=O)Nc3c(F)cccc3F)nc2n1	inactive	
CC1(C(=O)Nc2ccc(O)c(Cl)c2Cl)CCCCC1	inactive	
CCCSP(=O)(OCC)Oc1ccc(Br)cc1Cl (stereo not given)	inactive	
O=[N+]([O-])c1cc(C(F)(F)F)c(Cl)c([N+](=O)[O-])c1Nc1ncc(C(F)(F)F)cc1Cl		27.7 µM (active)
CNC(=O)ON=C(SC)C(=O)N(C)C	inactive	
CC(C)N(C(=O)SCC(Cl)=C(Cl)Cl)C(C)C	inactive	
